Laboratory results as given in PubChem BioAssay AID488969 (Vanderbilt High Throughput Screening Facility, 2010).
The full ranking holds about 110,000 compounds; the median of “z-score” is about -0.1, and the highest 2% start at about 2. For the sample, the highest values were picked, then their nearest neighbours and some compounds at random. Active and inactive are the calls of the source.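 How the source made its calls: active means z-score in the third read window above 3 or below -3; inactive means the rest.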

These compounds were tested against Metabotropic glutamate receptor 8 (Rattus norvegicus) (UniProt P70579) (assay: mGluR8 Gi/Go-coupled signaling modulation – cell-based, rat, thallium flux, HTS, primary screen (AID 488969)). Settings: HEK293 rat mGluR8, GIRK (G protein-gated inwardly rectifying potassium channel) thallium flux, FluoZin2; at 10 µM; stronger effect = higher value; submaximal glutamate (EC20) added with thallium.
Metabotropic glutamate receptor 8 (Rattus norvegicus), sequence (P70579 whole entry, looked up): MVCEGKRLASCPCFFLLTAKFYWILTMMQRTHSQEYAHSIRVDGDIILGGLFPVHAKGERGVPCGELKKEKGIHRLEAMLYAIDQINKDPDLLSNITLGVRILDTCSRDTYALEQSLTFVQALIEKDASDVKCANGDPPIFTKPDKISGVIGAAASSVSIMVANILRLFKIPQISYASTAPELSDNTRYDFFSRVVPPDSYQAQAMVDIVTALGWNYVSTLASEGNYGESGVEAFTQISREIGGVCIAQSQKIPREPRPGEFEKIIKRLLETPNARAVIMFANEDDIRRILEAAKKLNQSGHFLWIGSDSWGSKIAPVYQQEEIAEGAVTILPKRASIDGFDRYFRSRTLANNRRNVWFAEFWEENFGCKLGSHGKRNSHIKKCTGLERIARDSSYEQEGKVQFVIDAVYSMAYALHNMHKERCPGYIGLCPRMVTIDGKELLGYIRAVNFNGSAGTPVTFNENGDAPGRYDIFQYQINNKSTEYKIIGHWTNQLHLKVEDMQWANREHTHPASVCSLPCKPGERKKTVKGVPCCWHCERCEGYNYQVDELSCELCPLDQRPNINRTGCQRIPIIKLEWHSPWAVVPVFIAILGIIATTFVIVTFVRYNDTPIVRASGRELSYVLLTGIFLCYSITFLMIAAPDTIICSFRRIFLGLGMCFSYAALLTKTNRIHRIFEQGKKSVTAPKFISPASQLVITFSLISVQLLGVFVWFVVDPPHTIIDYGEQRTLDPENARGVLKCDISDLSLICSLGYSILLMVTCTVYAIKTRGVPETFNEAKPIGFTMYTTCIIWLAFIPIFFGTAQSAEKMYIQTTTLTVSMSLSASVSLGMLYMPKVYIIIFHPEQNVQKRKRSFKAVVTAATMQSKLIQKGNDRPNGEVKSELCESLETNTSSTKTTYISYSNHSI

| SMILES | z-score |
| --- | --- |
| O=C(c1ccccc1)N(Cc1ccc(F)cc1)C1CCS(=O)(=O)C1 (stereo unspecified) | -0.0413 |
| CCOC(=O)Cn1c(=O)oc2cc(S(=O)(=O)Nc3ccc(N(CC)CC)cc3C)ccc21 | 2.74 |
| Cc1ccc(-c2noc(CCC(=O)NCC3CCN(Cc4cccc(C)c4)CC3)n2)cc1 | 2.64 |
| CN(C)C(=O)CSc1cccc2cccnc12 | 7 (active) |
| CCOc1ccc(C(C)=O)cc1N1C(=O)C2C3C=CC(O3)C2C1=O (stereo unspecified) | -0.01 |
| FC(F)Sc1ccc(NC(=S)NC2CCCCC2)cc1 | -0.326 |
| Cn1c(=O)c2c(nc(NCCO)n2C)n(C)c1=O | 0.204 |
| COC(=O)C(CC(C)C)NC(=O)c1ccc(F)cc1 (stereo unspecified) | -0.19 |
| CCCN(CC(=O)Nc1cc(Cl)cc(Cl)c1)CC(=O)Nc1ccc(F)c(F)c1F | -0.209 |
| CCOC(=O)C1(C)NC(c2ccco2)C2C(=O)N(c3ccc(C)cc3)C(=O)C21 (stereo unspecified) | 0.153 |
| CCOC(=O)c1sc(C)c(C(=O)NC2CCCCC2)c1N | 3.33 (active) |
| CCCCOC(=O)c1ccc(NC(=O)c2ccoc2C)cc1 | -0.0292 |
| CCOC(=O)Cc1csc(NC(=O)CSc2nnc(C(C)C)n2CC)n1 | 0.0208 |
| CC(=O)NS(=O)(=O)c1ccc(NC(=O)COc2ccc(C(=O)c3ccccc3)cc2)cc1 | 0.359 |
| Cc1ccc(OCc2nc(-c3ccc(-n4cccc4)cc3)no2)cc1C | -0.0508 |
| CCOC(=O)c1c(C)[nH]c(C)c1C(=O)COC(=O)/C=C/c1ccc(OC(F)F)cc1 | -0.244 |
| Cc1cc(=O)[nH]c(SCC(=O)N2CCCc3ccccc32)n1 | 0.265 |
| c1ccc(COc2cccc(CNn3cnnc3)c2)cc1 | -0.177 |
| COc1ccc(/C=c2\s/c(=C/C(=O)c3ccc(C)cc3)[nH]c2=O)c(OC)c1 | 0.0664 |
| CCN(CC)c1ccc(NC(=O)c2cccnc2)cc1 | -0.663 |
| CCS(=O)(=O)Nc1ccc(-c2nnc(SCC(=O)c3ccc(NC(C)=O)c(OC)c3)o2)cc1 | 4.64 (active) |
| C/C(N)=C(/C#N)C(=O)CSc1nc2ccccc2c(=O)n1-c1ccc(C)c(Cl)c1 | -0.275 |
| Cc1ccccc1NS(=O)(=O)c1ccc(OCCNS(C)(=O)=O)cc1 | -0.0428 |
| COc1ccc(C(=O)c2cn[nH]c2-c2cc(Cl)ccc2O)cc1 | -0.207 |
| CN1/C(=C/C(=O)c2ccc(Cl)cc2)Sc2cc3c(cc21)OCO3 | -1.93 |
| CC(OC(=O)CN1C(=O)C2CCCCC2C1=O)C(=O)Nc1ncc(Cl)cc1Cl (stereo unspecified) | 0.031 |

| SMILES | z-score |
| --- | --- |
| C=CCN(CC=C)C(=S)NC(=O)/C=C/c1ccc(C)cc1 | 4.57 (active) |
| CCOC(=O)N1CCN(Cc2nc3c(c(=O)n(C)c(=O)n3C)n2Cc2ccccc2C)CC1 | -0.27 |
| CCN1CCN(Cc2cccc(Oc3ccc(Cl)cc3)c2)CC1 | 0.924 |
| O=C(CNC(=O)c1cccs1)NC1=NCCS1 | 0.647 |
| Cc1ccc(NC(=S)c2nc3ccccc3[nH]2)cc1 | -1.02 |
| COCCn1c(SCC(=O)NCc2ccco2)nc2cccnc21 | 0.0661 |
| COc1ccc(CN2C(=O)c3ccccc3C(/C=N/OCc3ccc(Cl)cc3)C2=O)cc1 (stereo unspecified) | 0.378 |
| CCc1cccc(C)c1NC(=O)CCCC(=O)O | 0.0858 |
| CC(C)c1ccc(OCC(=O)N(c2ccccn2)C2CCCCC2)cc1 | -0.397 |
| COc1cccc(C(C(=O)NC2CCCC2)N(Cc2ccco2)C(=O)c2ccco2)c1OC (stereo unspecified) | -0.188 |
| O=C(NC(=S)Nc1ccccc1N1CCCC1)c1ccccc1[N+](=O)[O-] | 7.29 (active) |
| CCOC(=O)c1csc(NC(=O)CSc2nnnn2-c2ccc(OC)cc2)n1 | 0.0329 |
| C#CCn1c(=NC(=O)c2ccccc2[N+](=O)[O-])sc2cc(S(C)(=O)=O)ccc21 | -0.119 |
| CCN1CCCC1CNC(=O)C1CCN(Cc2nc(-c3cccc(Br)c3)oc2C)CC1 (stereo unspecified) | 4.3 (active) |
| O=C(Nc1cccc(-c2nc3ccccc3s2)c1)c1cc(-n2cnnc2)ccc1Cl | -0.00826 |
| COc1ccccc1-n1c(SCC(=O)N2CCCCC2)nnc1-c1ccccc1O | -0.514 |
| C/C(=N\NC(N)=S)c1ccc(Cl)s1 | 2.19 |
| COc1ccc(C(=O)C2CCN(C(=O)c3ccc(C)cc3)CC2)cc1 | -0.285 |
| COc1cccc(-c2nc(-c3ccc(NC(=O)Cc4ccccc4OC)cc3)no2)c1 | 0.363 |
| O=C1C(=O)N(CCO)C(c2ccccc2)/C1=C(\O)c1ccccc1 (stereo unspecified) | -0.284 |
| CC1CCC(NC(=O)Nc2cccs2)CC1 (stereo unspecified) | 0.643 |
| CC1CCCCC1NC(=O)Cn1nnc(-c2ccc(Cl)cc2)n1 (stereo unspecified) | 0.119 |
| Cc1ccc(NC(=O)c2sc3nc4c(c(-c5ccco5)c3c2N)CCC4)cc1 | -0.382 |
| Cc1cc(=O)n2[nH]c(-c3ccccc3Cl)cc2n1 | -0.0492 |
| COc1ccccc1/C=C/C=N/N1CCN(Cc2cccc3ccccc23)CC1 | -0.494 |
| CCCN(Cc1ccc(N(C)C)cc1)CC1CC1 | -0.858 |

| SMILES | z-score |
| --- | --- |
| CCOC(=O)C1CCN(C(=O)c2cccc(Cl)c2)CC1 | 0.0552 |
| COc1cc(-c2nc3ccccc3c(=O)n2N)cc(OC)c1OC | -0.0215 |
| CCOc1ccccc1C1CC(c2ccc(F)cc2)Nc2nc(N)nn21 (stereo unspecified) | -0.0345 |
| CCCN1C2CCCC1CC(NC(=O)Nc1ccc(C(C)C)cc1)C2 (stereo unspecified) | 0.407 |
| CCCCCCN1N=C(C)C(C(=O)c2ccc(Cl)cc2)C1=O (stereo unspecified) | 0.521 |
| Cc1cc(C)cc(NS(=O)(=O)c2ccc(NC(=S)Nc3ccccc3)cc2)c1 | 9.02e-05 |
| Cc1ccc(Nc2nnc(SC/C(O)=C(\C#N)c3nc4ccccc4[nH]3)s2)c(C)c1 | -0.166 |
| COc1cc(C)c(N)cc1C(C)C | 2.12 |
| Cc1cccc(C(=O)NC(=S)NNC(=O)c2ccc(Cl)cc2)c1 | 6.22 (active) |
| Cn1ncc2cc(NC(=S)NC(=O)c3ccccc3)ccc21 | 2.21 |
| CCOC(=O)c1ccc(N/C=C2/CCCC(C)C2=O)cc1 (stereo unspecified) | 0.315 |
| CCn1c(SCC(=O)Nc2ccc(C)cc2)nc2nc3c(cc2c1=O)CCCC3 | 0.307 |
| COc1ccc2c(c1)c(=O)cc(-c1ccccc1)n2C | -0.0758 |
| O=C(Nc1nc2ccc(S(=O)(=O)N3CCCCC3)cc2s1)C1CCCO1 (stereo unspecified) | -0.0835 |
| O=C(Nc1nnc(-c2ccc(Cl)cc2)o1)c1cccc(N2C(=O)CCC2=O)c1 | 3.29 (active) |
| C/C(=N\NC(=O)c1cc(Cl)ccc1O)c1ccc(Br)s1 | 6.48 (active) |
| O=C(O)c1cc(NS(=O)(=O)c2ccc(N3CCCCC3)c([N+](=O)[O-])c2)cc(C(=O)O)c1 | -0.105 |
| O=C(NCC1CCCO1)c1cccc(F)c1 (stereo unspecified) | 0.371 |
| CCCCCCCCSc1n[nH]c(N)n1 | 0.0327 |
| CN1C(=O)NC(c2ccccc2)C2=C1CN(CCc1ccccc1)C2=O (stereo unspecified) | 0.0172 |
| COC(=O)Cc1ccc(NC(=O)c2cccs2)cc1 | 0.153 |
| CC(NC(=O)C1CCN(S(=O)(=O)c2cc([N+](=O)[O-])ccc2Cl)CC1)c1ccccc1 (stereo unspecified) | -0.238 |
| CCC(c1nnnn1Cc1ccccc1)N(Cc1ccco1)Cc1cc2cc(OC)ccc2[nH]c1=O (stereo unspecified) | -0.0441 |
| Cc1ccc(OCC(=O)Nc2ccc(C)c(S(=O)(=O)N3CCCCC3)c2)c([N+](=O)[O-])n1 | 6.89 (active) |
